High-throughput results from PubChem.
ATXN2 expr inh: reduces ATXN2 reporter expression in HEK-293 cells; Potency, µM (doses to about 57 µM), without a hit: at the top dose activity change, negative = inhibition, actives largely listed as inhibitors; HEK-293 ATXN2-luciferase reporter, luminescence, 24 h; AID 1745845; 360,000 tested, 0.72% active; note: potency is the fitted concentration of half-maximal effect; % is set by controls: 0 for no effect and ±100 for the full control effect; nearly all actives have a fitted effect of over 55% in size
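ATXN2-luciferase reporter cells (luciferase flanked by upstream and downstream ATXN2 gene portions) were treated 24 h at 37 °C with compounds at up to 57 uM. SteadyGlo luminescence gave expression; GF-AFC fluorescence gave viability.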
mIDH1 inhibitor: human IDH1 R132H inhibition. O75874. IDH1-R132H enzyme, NADPH consumption, diaphorase/resazurin fluorescence. Potency, µM (top dose mostly 76.6 µM), for the others: at the top dose activity change, negative = inhibition, hits mostly inhibitors. 390,000 tested, 0.093% active; note: potency is the fitted concentration of half-maximal effect; % is set by controls: 0 for no effect and ±100 for the full control effect; nearly all actives have a fitted effect of over 65% in size
Target sequence (O75874 whole entry R132H, stated change not applied): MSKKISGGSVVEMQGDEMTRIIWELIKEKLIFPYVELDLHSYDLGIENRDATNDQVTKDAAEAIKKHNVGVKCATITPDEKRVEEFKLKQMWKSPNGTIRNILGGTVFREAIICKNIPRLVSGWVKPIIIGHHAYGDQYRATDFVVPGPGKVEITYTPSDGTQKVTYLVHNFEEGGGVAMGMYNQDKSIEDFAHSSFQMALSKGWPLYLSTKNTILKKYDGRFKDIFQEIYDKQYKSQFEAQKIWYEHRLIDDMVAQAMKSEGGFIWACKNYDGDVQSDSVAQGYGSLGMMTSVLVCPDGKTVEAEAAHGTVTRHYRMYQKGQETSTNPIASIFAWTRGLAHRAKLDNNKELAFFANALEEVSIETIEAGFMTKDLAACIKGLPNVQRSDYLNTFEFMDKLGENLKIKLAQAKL
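IDH1-R132H (0.5 ug/mL) preincubated 30 min with compound, then NADPH (0.016 mM) and alpha-KG (2 mM) added; 80 min at RT, pH 7.5. Remaining NADPH coupled via diaphorase/resazurin to fluorescence (540/590 nm); concentration-response curves normalized to no-enzyme control.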
HepG2 tox-1: counter-screen for TGF-b inhibitors: cytotoxicity in HepG2 cells; HepG2 CAGA-GFP viability, ATP luminescence, 18 h; Potency, µM (top dose mostly 46.1 µM), for inactives: at the highest dose activity change, negative = cytotoxicity, actives largely listed as cytotoxic; 410,000 tested, 0.76% active; AID 588856; note: potency is the fitted concentration of half-maximal effect
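CellTiter-Glo luminescence gave cytotoxicity after 18 hours at 37 degrees C. The cells were HepG2 CAGA-GFP in 1% FBS DMEM, stimulated with 500 pg/mL TGF-beta after compound addition. %Activity was normalised to no-cell wells (complete cell-killing) and DMSO (no toxicity), and curves were fitted and classified.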
LDHA block: LDHA (human) enzyme inhibition; 480,000 tested, 0.15% active; activity change, % (values are at about 110 or 230 µM); purified LDHA, NADH/diaphorase-resazurin fluorescence; active compounds read low; P00338; in the data active = activity change below about -30%; inconclusive = mostly about -25% to -30%;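 note: plate controls were DMSO wells for no effect and wells without enzyme for full effect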
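Enzyme activity of human lactate dehydrogenase 5 (2 nM; 0.06 mM NADH, 0.2 mM pyruvate, 5 min, RT) is measured via a resazurin/diaphorase fluorescence readout of residual NADH.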
ATXN viability: reduces viability in counter-screen for ATXN expression inhibitors; S2 cells (HEK-293 line with an ATXN2-luciferase reporter) viability, CellTiter-Fluor protease fluorescence, 24 h; 400,000 tested, 0.49% active; Potency, µM (highest dose often 56.7 µM), usual class: cytotoxic; AID 651635; note: potency is the fitted concentration of half-maximal effect; nearly all actives have a fitted effect of over 40% in size
TGFb SMAD3 inh: blocks TGF-b signaling; HepG2 CAGA-GFP TGF-b/SMAD3 reporter, GFP fluorescence, 18 h; TGF-beta stimulated, 500 pg/mL final; Potency, µM (highest dose often 46.1 µM), without a hit: at the top dose activity, negative = inhibition, actives largely listed as inhibitors; 410,000 tested, 1.2% active; note: potency is the fitted concentration of half-maximal effect; % is set by controls: 0 for no effect and ±100 for the full control effect; nearly all actives have a fitted effect of over 65% in size
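Inhibition was scored as loss of TGF-beta-induced (500 pg/mL final, 18 hours, 37 degrees C) GFP in HEPG2 cells carrying a CAGA-GFP reporter, in DMEM with 1% FBS. Well GFP was summed per cell; Activity was normalised to unstimulated and stimulated DMSO wells, then concentration-response fitting.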
TGFb confirm: confirmation of TGF-b signaling inhibitors in HepG2 reporter cells; HepG2 CAGA-GFP TGF-b reporter, GFP fluorescence, 18 h; cells stimulated with TGF-beta, 500 pg/mL; 1,600 tested, 63% active; Potency, µM (top dose mostly 46.1 µM), inactives show at the highest dose activity, negative = inhibition, usual class: inhibitors; shares compounds with TGFb SMAD3 inh; note: potency is the fitted concentration of half-maximal effect; % is set by controls: 0 for no effect and ±100 for the full control effect; nearly all actives have a fitted effect of over 65% in size
HepG2 tox-2: HepG2 cytotoxicity, TGF-b inhibitor counterscreen; shares compounds with TGFb SMAD3 inh; HepG2 CAGA-GFP viability, ATP luminescence, 18 h; cells stimulated with TGF-beta, 500 pg/mL; Potency, µM (top dose mostly 46.1 µM), for the others: top-dose activity, negative = cytotoxicity, most hits filed as inhibitors; 1,600 tested, 27% active; AID 720535; note: potency is the fitted concentration of half-maximal effect; % is set by controls: 0 for no effect and ±100 for the full control effect; nearly all actives have a fitted effect of over 70% in size
CCL64 TGFb inh: blocks TGF-b signaling in CCL64 reporter cells. shares compounds with TGFb SMAD3 inh. CCL64 CAGA-GFP reporter, TGF-b stimulated, GFP fluorescence, 18 h. Potency, µM (top dose mostly 46.1 µM), for inactives: at the top dose activity, negative = inhibition, actives largely listed as inhibitors. 1,600 tested, 41% active. AID 720536; note: potency is the fitted concentration of half-maximal effect; nearly all actives have a fitted effect of over 65% in size
COP TGFb inh: validation of TGF-b inhibitors in HepG2 COP promoter reporter; HepG2 COP-GFP TGF-b reporter, GFP fluorescence, 18 h; cells stimulated by added recombinant TGF-beta; shares compounds with TGFb SMAD3 inh; 1,600 tested, 3% active; Potency, µM (titrated, usually from 46.1 µM), for the others: top-dose activity, negative = inhibition, usual class: inhibitors; note: potency is the fitted concentration of half-maximal effect; nearly all actives have a fitted effect of over 70% in size
Numbers without * were called inactive; i = inactive; ? = inconclusive; . = no result shown; [ ] = dose if it differs, or a comment. This is a sample that favours compounds with a hit; in the whole collection about 2.2% have one here. Unless noted, calls come from the whole dose curve; as a rule, active = well fitted curve in the direction sought with a large enough effect; inconclusive = small, poorly fitted or top-dose-only effect, or another doubt; inactive = no such curve, though single readings can be large; an effect the other way counts as inactive or inconclusive.

SMILES	ATXN2 expr inh	mIDH1 inhibitor	HepG2 tox-1	LDHA block	ATXN viability	TGFb SMAD3 inh	TGFb confirm	HepG2 tox-2	CCL64 TGFb inh	COP TGFb inh
C/C(=N\NC(=O)c1ccccc1OCCOc1ccccc1)c1ccccc1F	-13%	2%	-19%	0	?	20µM*	?	?	?	57%
Cc1ccc(C2C(C#N)=C3N=C(N)c4ccccc4N3C3=C2C(=O)CCC3)cc1 (configuration not stated)	-20%	-9%	-31%	4	?	-19%	.	.	.	.
COc1cc(C(=O)N/N=C(\C)c2ccccn2)cc(OC)c1OC	-13%	10%	-2%	-3	i	1.3µM*	7.3µM*	-17%	3.7µM*	-11%
CC(=O)c1cccc(-c2cnc3c(NC=O)cc(-c4ccccc4F)cn23)c1	?	.	5%	-3	i	6.3µM*	6.5µM*	-14%	1.5µM*	5%
O=C(COc1ccccc1)N[C@@H]1c2ccccc2CC[C@H]1OCc1ccccc1	-37%	3%	-23%	3	i	16µM*	?	?	18µM*	36%
CCOC(=O)CSc1nnc2n(-c3ccccc3)c(=O)c3c4c(sc3n12)COC(C(C)C)C4 (configuration not stated)	4%	-8%	17%	-3	i	33%	.	.	.	.
CCCN(CCC)C(=O)CN1C(=O)CSc2ccc(S(=O)(=O)N3CCC(C)CC3)cc21	-5%	-11%	-30%	-12	?	?	.	.	.	.
CCOCCCNc1oc(/C=C/c2cc(OC)c(OC)c(OC)c2)nc1C#N	.	.	.	-6	.	.	.	.	.	.
CC(C)(C)c1cc(CCC(=O)NCCc2ccccn2)cc(C(C)(C)C)c1O	-1%	0%	-8%	-5	i	-2%	.	.	.	.
O=C1OCCN1C(=O)[C@H]1[C@H](c2ccc([N+](=O)[O-])cc2)C(c2cccc(Cl)c2)=NN1c1ccccc1	-2%	0%	-8%	-4	?	?	-27%	-18%	0%	-5%
CCOc1ccc2nc3cc(NCc4ccc(OC)cc4)ccc3c(N)c2c1	.	0%	10µM*	7	i	7.9µM*	3.3µM*	7.3µM*	?	45%
CC(Nc1ccccc1CO)C(=O)Nc1cccc(Cl)c1Cl (configuration not stated)	?	9%	-32%	-9	i	4µM*	5.2µM*	2.1µM*	-20%	-15%
CCOc1c(Cl)cc(/C=N/NC(N)=S)cc1OC	.	6%	6%	-5	i	14µM*	?	6%	?	-28%
CCCC(C)NC(=O)Nc1cc(C(=O)NC)ccc1C (configuration not stated)	.	.	.	1	.	.	.	.	.	.
COc1ccc(S(=O)(=O)N2CCC(C(=O)N3CCc4ccccc4C3)CC2)cc1Cl	1%	-1%	-11%	6	i	?	?	-26%	?	18%
CN(C(=O)c1ccc(Cl)c(Cl)c1)c1nc2ccccc2o1	.	.	.	3	.	.	.	.	.	.
Cc1ccc(NC(=O)/C=C/c2ccc([N+](=O)[O-])s2)c(C)c1	8.9µM*	7%	7.9µM*	-1	?	5µM*	?	10µM*	4.1µM*	26%
CCn1nc([N+](=O)[O-])c(C(C#N)c2nc3cc(C(F)(F)F)ccc3s2)c(Cl)c1=O (configuration not stated)	?	3%	-100%	8	.	0.35µM*	3.3µM*	8.2µM*	5.2µM*	-29%
Cn1cc(-c2cnc3c(NC=O)cc(-c4cccc(C(F)(F)F)c4)cn23)cn1	0%	.	-22%	7	i	11µM*	23µM*	-19%	?	40%
COc1ccc(NC(=O)CNC(c2ccccc2)c2ccccc2)cc1Cl	-11%	9%	-29%	-2	i	11µM*	?	-10%	?	34%
COc1ccc(CCNC(=O)CCn2c(=O)c3ccccc3n(Cc3ccccc3)c2=O)cc1OC	5%	-15%	-3%	-11	i	-6%	.	.	.	.
Cc1nc(SC(C)C)c2c(=O)n(C)c(=O)n(CC(C)C)c2n1	.	.	.	1	.	.	.	.	.	.
O=C(Nc1ccc(F)cc1)Nc1cc(OCC(F)(F)F)cc(OCC(F)(F)F)c1	11µM*	3%	8.9µM*	-2	?	4µM*	6.5µM*	?	7.3µM*	47%
COc1cc(Nc2c3c(nc4ccccc24)CCCC3)cc(OC)c1OC	35%	2%	-49%	6	?	-7%	.	.	.	.
CC1=NC(=O)C(N=Nc2ccccc2)N1c1ccccc1 (configuration not stated)	15%	5%	-24%	-1	?	-27%	.	.	.	.
